Assay results: PubChem BioAssay (NCI)
The panel holds about 83,000 compounds, 20% with a hit somewhere; the sample as a whole holds those more often.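 Note: values are percent growth. 100 is the growth of untreated cells, values between 100 and 0 indicate rising inhibition; between -100 and 0 indicates cell death.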 The source made the active and inactive calls. The calls were made as follows: active = growth percent below 10; inactive = the rest.

Tests used:
Experiment in all cases: NCI-60 one-dose screen, 48 h (100 = growth as untreated, 0 = no growth, -100 = all killed)
Conditions in all cases: 10 µM unless noted
[1] = test system: MOLT-4 leukemia
[2] = test system: SR leukemia
[3] = test system: RPMI-8226 leukemia
[4] = test system: OVCAR-8 ovarian
[5] = test system: OVCAR-5 ovarian
[6] = test system: OVCAR-4 ovarian
[7] = test system: SK-OV-3 ovarian
[8] = test system: IGROV1 ovarian
[9] = test system: OVCAR-3 ovarian
[10] = test system: NCI/ADR-RES ovarian
[11] = test system: T-47D breast
[12] = test system: BT-549 breast
[13] = test system: MDA-MB-435 melanoma
[14] = test system: SW-620 colon
[15] = test system: HCT-116 colon
[16] = test system: HCC-2998 colon
[17] = test system: KM12 colon
[18] = test system: HS 578T breast
[19] = test system: MCF7 breast

Measured: growth

Nc1cccnc1
inactive: [1] 101% | [2] 90.4% | [3] 105% | [4] 104% | [5] 116% | [6] 129% | [7] 105% | [8] 106% | [9] 119% | [10] 104% | [11] 106% | [12] 110% | [13] 122% | [14] 105% | [15] 104% | [16] 101% | [17] 112%

CC(C)COC(=O)Cc1ccccc1
inactive: [1] 103% | [2] 100% | [3] 103% | [4] 110% | [5] 106% | [6] 105% | [7] 105% | [8] 109% | [9] 111% | [18] 102% | [10] 110% | [12] 108% | [13] 106% | [14] 107% | [19] 106% | [15] 105% | [16] 107% | [17] 105%

C=CC[PH+](c1ccccc1)c1ccccc1.C=CC[PH+](c1ccccc1)c1ccccc1.[Pt+2].[S-]c1nc2ccccc2[nH]1.[S-]c1nc2ccccc2[nH]1
active: [1] 0.306% | [2] 4.38% | [3] -19.1% | [4] 2.64% | [5] -3.98% | [6] 4.93% | [7] 8.34% | [8] -23.4% | [9] -23.3% | [18] -16.6% | [11] -6.06% | [12] -28.1% | [13] -50.5% | [19] 3.99% | [15] -29.7% | [16] -33.2% | [17] -63%
inactive: [10] 88.4%

O=[N+]([O-])c1ccc(P(=O)(O)O)cc1
inactive: [1] 102% | [2] 94.8% | [3] 108% | [4] 103% | [5] 101% | [6] 96.2% | [7] 99.8% | [8] 102% | [9] 113% | [18] 108% | [10] 103% | [12] 89.9% | [13] 101% | [14] 105% | [19] 91.2% | [15] 96.6% | [16] 102% | [17] 115%

Cc1nnc([S-])o1.[Au+].c1ccc([PH+](c2ccccc2)c2ccccc2)cc1
active: [14] -11.8%
inactive: [1] 38.6% | [2] 20.8% | [3] 17.2% | [4] 44.8% | [5] 110% | [6] 60.4% | [7] 111% | [8] 20.9% | [18] 30.4% | [10] 99.6% | [11] 29.6% | [12] 34.1% | [13] 43.9% | [19] 10.3% | [15] 21.6% | [16] 80.2% | [17] 74.2%

CC(=O)Cc1ccc2c(c1)OCO2
inactive: [1] 121% | [2] 122% | [3] 113% | [4] 96.6% | [5] 94% | [6] 135% | [7] 107% | [8] 111% | [18] 111% | [10] 103% | [11] 103% | [12] 106% | [13] 105% | [14] 110% | [19] 115% | [15] 102% | [16] 102% | [17] 96.1%

CC12CCC3C4CCC(=O)C=C4CCC3C1CC1CC(=O)OC12 (centres undefined)
inactive: [1] 95.6% | [2] 90.6% | [3] 94.3% | [4] 97.2% | [5] 107% | [6] 103% | [7] 101% | [8] 96.7% | [9] 101% | [18] 95.7% | [10] 101% | [11] 101% | [12] 107% | [13] 112% | [19] 98.7% | [15] 97.1% | [16] 110% | [17] 96%

c1ccc2c(c1)sc1ccccc12
inactive: [1] 104% | [2] 105% | [3] 103% | [4] 101% | [5] 95.7% | [6] 105% | [7] 104% | [8] 98.2% | [9] 116% | [18] 104% | [10] 99.4% | [11] 112% | [12] 96.7% | [13] 92.8% | [19] 102% | [15] 96.6% | [16] 97.3% | [17] 103%

Cc1ccccc1-n1c(/C=C\c2ccccn2)nc2ccccc2c1=O
inactive: [1] 32.7% | [4] 71% | [5] 106% | [6] 67.6% | [7] 86.6% | [8] 67.1% | [9] 50.3% | [18] 44.2% | [11] 49.1% | [13] 66.5% | [14] 68.9% | [19] 66.9% | [16] 38.2% | [17] 65.4%
active: [2] -5.07% | [3] 2.88% | [10] -19.9%

N#CC(C#N)=C(C#N)C#N
inactive: [1] 102% | [2] 105% | [3] 101% | [4] 96% | [5] 101% | [6] 104% | [7] 109% | [8] 108% | [9] 107% | [18] 103% | [10] 110% | [11] 95.8% | [12] 104% | [13] 107% | [14] 104% | [19] 98.1% | [16] 110% | [17] 108%

CC[C@@H](C)C(=O)O[C@H]1[C@H](O)[C@H]2[C@@H](CN3C[C@@H](C)CC[C@H]3[C@@]2(C)O)[C@@H]2C[C@]34O[C@]5(O)[C@@H](OC(=O)[C@@](C)(O)CC)CC[C@@]3(C)[C@@H]5[C@@H](OC(C)=O)[C@@H](OC(C)=O)[C@H]4[C@@]21O
inactive: [1] 87.3% | [2] 100% | [3] 94.1% | [4] 94.2% | [5] 103% | [6] 95.1% | [7] 93.9% | [8] 106% | [18] 97.3% | [10] 104% | [11] 97.3% | [12] 99.7% | [13] 115% | [14] 95.2% | [19] 98.4% | [15] 98.1% | [16] 87.9% | [17] 100%

COc1cc(-c2ccc(N)c(OC)c2)ccc1N
inactive: [1] 173% | [2] 143% | [3] 96.5% | [4] 114% | [5] 94.4% | [6] 104% | [7] 105% | [8] 120% | [9] 104% | [18] 105% | [10] 105% | [11] 96.4% | [12] 95.6% | [13] 107% | [19] 99.8% | [15] 112% | [16] 124% | [17] 101%

CCC(=O)C(CC(C)N1CCCCCC1)(c1ccccc1)c1ccccc1 (centres undefined)
inactive: [1] 93.9% | [2] 102% | [3] 99.3% | [4] 97% | [5] 89.1% | [7] 93.6% | [8] 78.6% | [9] 96.5% | [18] 96.7% | [10] 102% | [11] 95.3% | [12] 97.4% | [13] 98.3% | [14] 99.1% | [19] 81.8% | [15] 72.1% | [16] 97.7% | [17] 107%

C=CCOC(=O)C(Br)CC (centres undefined)
inactive: [1] 102% | [2] 100% | [3] 112% | [4] 106% | [5] 113% | [7] 105% | [8] 115% | [9] 105% | [18] 104% | [10] 107% | [11] 95.8% | [12] 111% | [13] 109% | [14] 104% | [19] 103% | [15] 104% | [17] 112%

Cc1cc(NC(=O)NCCCOc2ccc(N3C(N)=NC(N)=NC3(C)C)cc2Cl)ccc1S(=O)(=O)F
inactive: [1] 37.5% | [2] 22.4% | [3] 36.6% | [4] 31.7% | [5] 43.1% | [6] 34.5% | [7] 65.3% | [8] 25% | [18] 60.3% | [10] 100% | [11] 51.1% | [12] 59.9% | [13] 27.7% | [14] 18.5% | [19] 25.5% | [15] 17.8% | [17] 20.9%
active: [16] 7.8%

C[C@]12CC[C@H](O)C[C@@H]1CC[C@@H]1[C@@H]2CC[C@]2(C)OC(=O)CC[C@@H]12
inactive: [1] 113% | [2] 125% | [3] 102% | [4] 85.6% | [5] 93.7% | [6] 104% | [7] 85% | [8] 93.1% | [18] 111% | [10] 101% | [11] 63.6% | [12] 88.2% | [13] 102% | [14] 115% | [19] 96.8% | [16] 102% | [17] 92.5%
